Several values for one entry are separate records, joined by “and”; a condition that tells them apart may be missing. Equal values may be shown once. Screen size: about 5,500 compounds; about 2,000 (36%) were called active. Roughly 18% stayed inconclusive and do not appear here. Rule as the data show it: active = normalized growth mostly below about 0.91 (no sharp cut-off); inconclusive = no clear call, values can overlap the other calls; inactive = mostly above about 0.92. The list shows a part of the results.
Assay: chemical genetic growth profiling, strain panel (AID 1159580);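 also: tested at 20 µM; growth read once vehicle control cultures reached saturation at 30 °C; 1 = growth at the plate median or of vehicle wells; lower values mean less growth of the strain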
Conditions: S. cerevisiae deletion strains, growth OD

Measured: normalized growth

COc1cc(Cc2cnc(N)nc2N)cc(OC)c1OC
inactive: locus YAL013W, strain DEP1, stronger effect = lower value 1 and 1.03 | locus YAL021C, strain ccr4, stronger effect = lower value 1.02 | locus YAL026C, strain drs2, stronger effect = lower value 1.01 | locus YAL030W, strain snc1, stronger effect = lower value 1.01 | locus YAL040C, strain CLN3, stronger effect = lower value 0.987 | locus YBL061C, strain skt5, stronger effect = lower value 1.01 | locus YBR009C, strain hhf1, stronger effect = lower value 1.01 | locus YBR021W, strain FUR4, stronger effect = lower value 0.977 | locus YBR023C, strain chs3, stronger effect = lower value 1.01 | locus YBR171W, strain sec66, stronger effect = lower value 1.02 | locus YBR229C, strain ROT2, stronger effect = lower value 0.998 | locus YBR231C, strain swc5, stronger effect = lower value 1.01 | locus YBR279W, strain paf1, stronger effect = lower value 1.02 | locus YCL011C, strain gbp2, stronger effect = lower value 1.02 | locus YCL016C, strain dcc1, stronger effect = lower value 1.02 | locus YCL029C, strain bik1, stronger effect = lower value 0.982 | locus YCL061C, strain MRC1 (second series), stronger effect = lower value 0.992 | locus YCL069W, strain vba3, stronger effect = lower value 1.02 | locus YCR088W, strain abp1, stronger effect = lower value 1.02 | locus YDL005C, strain med2, stronger effect = lower value 1.02 | locus YDL035C, strain GPR1, stronger effect = lower value 1.03 | locus YDL040C, strain nat1, stronger effect = lower value 1.01 | locus YDL074C, strain BRE1, stronger effect = lower value 0.993 | locus YDL101C, strain DUN1, stronger effect = lower value 0.99 | locus YDL134C, strain PPH21, stronger effect = lower value 0.986 | locus YDL185W, strain tfp1, stronger effect = lower value 0.987 | locus YDL192W, strain arf1, stronger effect = lower value 0.99 | locus YDR001C, strain nth1, stronger effect = lower value 1.01 | locus YDR069C, strain doa4, stronger effect = lower value 1.03 | locus YDR101C, strain arx1, stronger effect = lower value 0.986 | locus YDR137W, strain rgp1, stronger effect = lower value 1.02 | locus YDR150W, strain NUM1, stronger effect = lower value 1 | locus YDR159W, strain sac3, stronger effect = lower value 0.977 | locus YDR162C, strain NBP2, stronger effect = lower value 1 | locus YDR195W, strain ref2 1 | locus YDR297W, strain sur2, stronger effect = lower value 1.01 | locus YDR318W, strain mcm21, stronger effect = lower value 0.99 | locus YDR334W, strain swr1, stronger effect = lower value 1.02 | locus YDR335W, strain msn5, stronger effect = lower value 1.02 | locus YDR363W, strain ESC2, stronger effect = lower value 0.991 | locus YDR388W, stronger effect = lower value 0.987 | locus YDR392W, strain spt3, stronger effect = lower value 0.984 | locus YDR502C, strain sam2, stronger effect = lower value 0.998 | locus YEL003W, strain gim4, stronger effect = lower value 1.02 | locus YEL037C, strain rad23, stronger effect = lower value 1.01 | locus YEL061C, strain CIN8 (second series), stronger effect = lower value 1.01 | locus YEL061C, strain CIN8, stronger effect = lower value 0.997 | locus YER002W, strain NOP16, stronger effect = lower value 0.968 | locus YER015W, strain faa2, stronger effect = lower value 1.02 | locus YER016W, strain bim1, stronger effect = lower value 1.01 | locus YER110C, stronger effect = lower value 0.988 | locus YER111C, strain swi4, stronger effect = lower value 1.03 | locus YER155C, strain BEM2 (second series), stronger effect = lower value 0.991 | locus YER155C, strain BEM2, stronger effect = lower value 0.989 | locus YER167W, strain BCK2, stronger effect = lower value 1.01 | locus YFR010W, strain ubp6, stronger effect = lower value 1.01 | locus YGL078C, strain dbp3, stronger effect = lower value 0.992 | locus YGL086W, strain mad1, stronger effect = lower value 1.01 | locus YGL167C, strain pmr1, stronger effect = lower value 1.02 | locus YGL173C, strain kem1, stronger effect = lower value 1.02 | locus YGL227W, strain vid30, stronger effect = lower value 1.01 | locus YGL240W, strain doc1, stronger effect = lower value 1.01 | locus YGL248W, strain PDE1, stronger effect = lower value 1 | locus YGL253W, strain hxk2, stronger effect = lower value 1.01 | locus YGR078C, strain PAC10, stronger effect = lower value 1.01 | locus YGR135W, strain pre9, stronger effect = lower value 0.985 | locus YGR229C, strain SMI1, stronger effect = lower value 1.04 | locus YGR252W, strain gcn5, stronger effect = lower value 1.07 | locus YHR013C, strain ard1, stronger effect = lower value 1.01 | locus YHR027C, strain rpn1, stronger effect = lower value 1.01 | locus YHR030C, strain SLT2, stronger effect = lower value 0.999 and 0.966 | locus YHR079C, strain IRE1 (second series), stronger effect = lower value 0.988 | locus YHR079C, strain IRE1, stronger effect = lower value 0.979 | locus YHR094C, strain hxt1, stronger effect = lower value 0.993 | locus YHR129C, strain ARP1, stronger effect = lower value 0.991 | locus YHR142W, strain chs7, stronger effect = lower value 1.03 | locus YHR200W, strain rpn10, stronger effect = lower value 0.989 | locus YIL066C, strain RNR3, stronger effect = lower value 1 | locus YIL073C, strain SPO22, stronger effect = lower value 0.995 | locus YIL125W, strain kgd1, stronger effect = lower value 1 | locus YIR030C, strain dcg1, stronger effect = lower value 0.991 | locus YJL092W, strain hpr5, stronger effect = lower value 1 | locus YJL095W, strain BCK1 (second series), stronger effect = lower value 1.01 | locus YJL095W, strain BCK1, stronger effect = lower value 0.988 and 0.98 | locus YJL115W, strain asf1, stronger effect = lower value 1.02 | locus YJL129C, strain trk1, stronger effect = lower value 1.01 | locus YJL134W, strain LCB3, stronger effect = lower value 0.999 | locus YJL154C, strain vps35, stronger effect = lower value 1.03 | locus YJL164C, strain tpk1, stronger effect = lower value 1.01 | locus YJL166W, strain qcr8, stronger effect = lower value 0.993 | locus YJL168C, strain set2, stronger effect = lower value 0.993 | locus YJL187C, strain SWE1 (second series), stronger effect = lower value 0.993 | locus YJL187C, strain SWE1, stronger effect = lower value 1.02 | locus YJR043C, strain POL32, stronger effect = lower value 1 | locus YJR066W, strain TOR1, stronger effect = lower value 0.929
